# Laboratory results published in PubChem BioAssay AID2315 (National Center for Advancing Translational Sciences (NCATS), 2010).
# The whole screen tested about 290,000 compounds, of which about 27,000 (9.3%) were called active. What follows is part of a selection rich in actives, with near analogues and random picks from the rest. Values without a mark were called inactive. No stated cut-off is given here; in the data, active means inhibition mostly above about 28% (no sharp cut-off); inactive means mostly below about 43%.
# Test: A qHTS for Small Molecule Inhibitors of Shiga Toxin; further: 0% is about no effect
# Settings: Vero cells, Shiga toxin protein synthesis inhibition reporter; at 38.7 µM, active compounds read high
row,Compound,inhibition
1,Cc1ccc(-c2nc(CSCC(=O)NC3CCN(Cc4ccccc4)CC3)c(C)o2)cc1,1.51%
2,Cc1ccc(NS(=O)(=O)c2ccc3c(c2)NC(=O)CO3)cc1,-11.9%
3,CCOC(=O)Cc1csc(NC(=O)Nc2ccccc2)n1,46.4%
4,CN(CCc1ccccn1)C(=O)c1ccc(OC2CCN(Cc3ccccn3)CC2)cc1,16%
5,COCCNC(=O)CSc1nc2sccc2c(=O)n1-c1ccccc1,-4.95%
6,CN(C)N1C(N)=C(C#N)C(c2ccc(Br)cc2)C2=C1CCCC2=O (stereo not drawn),-14.3%
7,CS(=O)(=O)Nc1cccc(-c2cn3ccccc3n2)c1,87%
8,Cc1ccc(C(=O)CNc2ccc(F)cc2)cc1,45.5% (active)
9,CCCc1ccc(OCCNC(=O)c2ccccc2Br)cc1,34.3%
10,COCC(C)n1c(C)cc(C(=O)COc2ccc(C)nc2[N+](=O)[O-])c1C (stereo not drawn),27%
11,COc1cc(NC(=O)C2=CC(c3ccc(C)cc3)=NS(=O)(=O)N2C)cc(OC)c1OC,7.86%
12,Cc1nc2cc(NC(=O)NCc3ccccc3)ccc2o1,44.8% (active)
13,CC(=O)Nc1ccc(NC(=O)CCCNC(=O)c2ccc(Cl)cc2)cc1,3.88%
14,Cc1cc(NC(=O)CSc2nc(C(C)C)nc3sc4c(c23)CCC(C)C4)no1 (stereo not drawn),22.7%
15,COc1cccc(CNC(=O)CCCC(=O)Nc2cccc([N+](=O)[O-])c2)c1,-12.3%
16,O=C(NC(=S)NC1CCS(=O)(=O)C1)c1cccc([N+](=O)[O-])c1 (stereo not drawn),-10.3%
17,COC(=O)/C=C\C(=O)Nc1cccc([N+](=O)[O-])c1,26.5%
18,CC(C)C(=O)NCc1cc(-c2ccc(Cl)cc2)no1,10.8%
19,COC(=O)C(C)n1cnc2c(nnn2-c2cccc(Cl)c2)c1=O (stereo not drawn),26%
20,COc1ccc(Nc2nc(N)nc(CSC(=S)N3CCC(C)CC3)n2)cc1,76.8% (active)
21,Cc1cccc(NC(=O)c2sc3nc(N4CCOCC4)c4c(c3c2N)CCCC4)c1,30.8%
22,CCn1c(SCc2ccccc2)nc2cc(OC)c(OC)cc2c1=O,-6.05%
23,O=C(NCCc1ccc(Cl)cc1Cl)c1cc([N+](=O)[O-])c[nH]c1=O,-2.76%
24,Cc1ccc(CNCc2ccc3c(c2)OCO3)c(C)c1,-7.85%

row,Compound,inhibition
1,Cc1ccc(C)c(NC(=O)c2cc(-c3cc(C)cc(C)c3O)n[nH]2)c1,1.58%
2,CCn1c(C)c(C)c2cc(C(=O)N3CCN(c4cccc(C)c4C)CC3)ccc21,-9.52%
3,Cn1c(=NC(=O)c2ccco2)sc2cccc(F)c21,102% (active)
4,CS(=O)(=O)c1sc2nc(-c3ccccc3)cc(-c3ccccc3)c2c1N,-3.26%
5,CCOC(=O)C1(CCOc2ccccc2)CCN(C(=O)c2cncs2)CC1,-4.69%
6,Cc1ccc(NS(=O)(=O)c2ccc(C(C)(C)C)cc2)cn1,1.36%
7,O=C(C1=C(O)C(=O)N(c2ncccn2)C1c1cccs1)c1ccco1 (stereo not drawn),-18.4%
8,COc1ccc2occ(C(=O)c3ccc(N=C(C)N(C)C)cc3)c2c1,62% (active)
9,Cc1cc(C)c2c3c(sc2n1)C(c1ccccc1)C(C#N)=C(N)O3 (stereo not drawn),16.2%
10,O=C(CCC(=O)N/N=C/c1ccc(Br)o1)N/N=C/c1ccc(Br)o1,5.62%
11,Cc1n[nH]c(=O)c2c1nnn2Cc1ccc(F)cc1,14.5%
12,Cc1ccc(N(C(=O)Cc2cccs2)C(C(=O)NCC2CCCO2)c2ccncc2)cc1 (stereo not drawn),59.4% (active)
13,Cc1onc(-c2ccccc2Cl)c1C(=O)OCC(=O)c1ccccc1,71.6% (active)
14,S=C(NCc1ccco1)NCc1ccccc1Cl,12.9%
15,S=c1[nH]nc(CSCc2ccc(Cl)cc2Cl)n1-c1ccccc1,-6.51%
16,COC(=O)c1cccc(C(=O)N2CCC(CCC(=O)NCc3ccc(F)cc3)CC2)c1,-4.62%
17,CC1CC(C)CN(S(=O)(=O)c2cccc3nonc23)C1 (stereo not drawn),-8.46%
18,CCCOc1ccc(NC(=O)C2CCCNC2=O)cc1 (stereo not drawn),25.7%
19,Cc1ccc(SCCC(=O)Nc2cc(C)on2)cc1,-4.4%
20,C/C(=N\NC(=S)NC1CCCCC1)c1ccc(C)o1,52.7% (active)
21,CSc1nccc(NC(=O)c2ccc(C(C)(C)C)cc2)n1,71.6% (active)
22,COc1cccc(CNC(=O)c2nnn(CC(=O)Nc3cc(C)ccc3C)c2N)c1,-3.78%
23,COc1ccc(CC(=O)NC(C)CCc2ccccc2)cc1 (stereo not drawn),-4.86%
24,Cc1ccc(-c2cc(C(=O)N3CCc4ccccc4C3)no2)cc1,46.6% (active)
